# Results from ChEMBL document CHEMBL4513216, “Probing the Open Global Health Chemical Diversity Library for Multistage-Active Starting Points for Next-Generation Antimalarials” (ACS Infect Dis, 2020).
# About 8,600 (12%) of roughly 69,000 compounds showed an effect of 50% or more. The sample holds strong results, similar compounds and a random draw of the others, so the mix is not that of the screen.
# Test system: Plasmodium berghei
# Assay: Screen against P. berghei liver stage (PbLuc), transformed with Luciferase, at 10uM
# Assay type: functional, HepG2
# Conditions: tested at 10 uM
row,Compound,INHIBITION
1,COc1ncccc1CN1C[C@@H]2COC[C@]2(COc2ccccn2)C1,-32%
2,CCN(C)C(=O)c1coc(COc2ccccc2)n1,-8.47%
3,CCn1c(CN2CCN(C(=O)C3CCC3)CC2)nc2c(F)cccc21,18.04%
4,CNc1nc(N2CCN(C)C(CCO)C2)nc2c1CCC2 (centres undefined),23.5%
5,CCN1CCOC(CNCc2csc(C)n2)C1 (centres undefined),-65.3%
6,O=C(COc1ccc(Cl)cc1)N1CCN(c2cnccn2)CC1,-126%
7,O=C(Nc1ncn(Cc2cccc(Br)c2)n1)C1CCC1,37.2%
8,CN(C)CCN1CC(C(=O)NCc2cn3cccnc3n2)CC1=O (centres undefined),23.9%
9,CCc1cnc(N2C[C@@H]3C[C@H](C(=O)NC)[C@H](C2)O3)nc1,-45.8%
10,O=C(O)c1cncc(Cc2ccccc2F)c1,-8.58%
11,Cc1cnccc1CN1CC[C@H](Oc2cccc(F)c2)[C@@](C)(O)C1,48.6%
12,CSCCNc1ccc(C(=O)N(C)Cc2ccc3ccccc3n2)cn1,56.1%
13,CCc1ccc(S(=O)(=O)Nc2cn(C)cc(Br)c2=O)cc1,25.3%
14,Cc1cccc(C(=O)N2C[C@H](NS(C)(=O)=O)[C@@H]3OCCC[C@@H]32)n1,31.1%
15,O=C(Cc1cccs1)N1CCCCC1c1ccn2ccnc2n1 (centres undefined),26.3%
16,O=C(O)[C@@H]1CN(C2CCCCC2)C[C@H]1C1CC1,9.34%
17,NC(=O)C(NCc1nn(-c2ccccc2)c2c1CCC2)c1ccccc1 (centres undefined),8.15%
18,CCNC(=O)[C@@H]1C[C@H](N)CN1c1cc(CC)nc(N(C)C)n1,-69.6%
19,COCCN1CCOCC2(C1)CN(C(=O)c1conc1C)CCO2 (centres undefined),53.4%
20,COc1cccc(CNC(C)c2ccc(-n3ccnc3)cc2)c1OC (centres undefined),35%
21,CC(C)n1cnc2c1C(C(=O)N1CCCC1)N(CC1CC1)CC2 (centres undefined),13.7%
22,O=C1CSC(c2ccc(O)cc2)c2c(n(C3CCOCC3)[nH]c2=O)N1 (centres undefined),60.1%
23,CN(C(=O)Cc1c[nH]c2ccccc12)C1CCN(c2ccccn2)CC1,53.8%

row,Compound,INHIBITION
1,CC(C)(C)c1ccn(C2(C(=O)O)CCN(c3ncccc3C#N)CC2)n1,7.24%
2,CC(C)c1ccc(CNC(c2ccc(F)cn2)C(C)C)cc1 (centres undefined),48.9%
3,Cc1cc(C(=O)N2CC[C@@H]3CN(S(C)(=O)=O)CCO[C@@H]3C2)c(C)o1,37%
4,Cc1csc(N2CCCN(C(=O)CCNc3ncccn3)CC2)n1,7.12%
5,Cc1c(C(C)NC(=O)C2CCCC2)cnn1C (centres undefined),-8.87%
6,CN(C)C(=O)c1cn[nH]c1C1CCCN1Cc1cncn1C (centres undefined),-11.3%
7,Cc1cnc(N2CCC3(CCC(C(=O)NC(C)C)C3)CC2)nc1 (centres undefined),11.3%
8,CN1C(=O)c2ccc(C(=O)N(Cc3cnn(C)c3)C3CC3)cc2C1=O,23.8%
9,COc1ccc(F)cc1C(=O)C1CCCN(Cc2cnc(C)s2)C1 (centres undefined),47.2%
10,C[C@@H]1CN(Cc2nc(C(N)=O)no2)CC[C@@]1(O)C1CCOCC1,59.1%
11,CCc1ccc(C(=O)N2CCC(Nc3ccc(C)nn3)CC2)o1,33.8%
12,Cc1nccn1C1CCCN(C(=O)c2cc3c(F)cccc3[nH]2)C1 (centres undefined),42%
13,CCOc1ccc(CN2CCCC(c3cc4ncccc4[nH]3)C2)cc1 (centres undefined),81.5%
14,COc1ccc(CCN2CCN(C(=O)c3scnc3C)CC2)cc1,25.3%
15,Clc1ccc(CN2CCOC[C@H](Oc3cccnc3)C2)cc1,-11.1%
16,COc1ccc(C)cc1NC(=O)Nc1cnc(N2CCCC2)nc1,45.5%
17,Cc1cccc(C(=O)N(C)C2CCN(c3ccccn3)CC2)c1C,37.3%
18,N[C@@H]1c2ccccc2C2(CCN(c3ccc(C(F)(F)F)cn3)CC2)[C@H]1O,78.3%
19,N#Cc1cccc(CN2CC[C@@H]3CO[C@@H](CN4CCCC4)[C@@H]3C2)c1,23.3%
20,Cn1ccc2c(NC(=O)Cn3ncc4c(c3=O)CCCCC4)cccc21,6.29%
21,NC(=O)CSc1ccccc1NC(=O)CC1C=CCC1 (centres undefined),-54.9%
22,O=C(CCn1cccn1)N1CCC(c2nnc(-c3ccsc3)o2)CC1,5.86%
23,Cc1cccc(N2CCOCC3(C2)CN(c2cccnc2)C(=O)CO3)n1 (centres undefined),41.4%

row,Compound,INHIBITION
1,Cn1c(CN2CCCCC2)cc(=O)c(O)c1CN1CCCCC1,74%
2,COCCN(Cc1cnn(C)c1)C(=O)C1COc2c(cccc2OC)C1 (centres undefined),22.3%
3,Cc1n[nH]c(-c2ccc(NC(=O)C(C)(C)N3CCN(C)CC3)cc2)n1,-25.6%
4,OCCNC1CCc2cc3c(cc21)OCCO3 (centres undefined),55.1%
5,O[C@@H]1CC(CNCc2ccccn2)(COc2cccnc2)C[C@@H]1O (some centres undefined),-36%
6,Cc1ccc(-c2cnnc(N3CCCC3c3nonc3C)n2)o1 (centres undefined),5.67%
7,Cc1ccc(NC(=O)CNC(C)CN2CCCCC2)c(F)c1 (centres undefined),63.8%
8,COCCC(=O)N1CC[C@@H](N2CCOCC2)[C@@H]1Cc1ccccc1,38.1%
9,O=C(NCCCN1CCCCC1)c1n[nH]c(=O)c2ccccc12,14.4%
10,O=C(CCNC(=O)N1CCC(c2ccccc2)C1)N1CCCCC1 (centres undefined),-24.5%
11,Cc1cc(C(=O)N2CC[C@@]3(C[C@@H](NS(C)(=O)=O)CCO3)C2)no1,69.5%
12,COc1cccc(CN2CCCCC2c2n[nH]cc2-c2cc(C)no2)c1 (centres undefined),25.8%
13,Cc1ncc2c(c1-c1noc(-c3cscn3)n1)CCNC2,58.8%
14,O=C(Cc1cccnc1)N1CCC2(CCN(C3CCOC3)CC2)C1 (centres undefined),-1.83%
15,Oc1cccc(CNCC2CCCO2)c1 (centres undefined),35.5%
16,CCc1ncc2c(n1)CN(Cc1nnc(C(C)C)o1)CC2,30.3%
17,CN(C)C(=O)c1cn[nH]c1C1CCCN1Cc1nccn1C (centres undefined),55.8%
18,CNC(=O)[C@H]1C[C@@H]2CN(S(=O)(=O)c3ccc(C)cc3)C[C@@H]2N1C,-10.3%
19,C[C@@H]1CN(Cc2cc(C3CCCCC3)no2)CC[C@@]1(O)C1CC1,63.3%
20,Cc1ccc(CN2CCC3(CCCN(Cc4ccc(F)c(F)c4)C3)C2)o1 (centres undefined),54.7%
21,Cc1cnc(CN(Cc2ccccc2)CC(O)c2cccs2)cn1 (centres undefined),-34.7%
22,C[C@H](O)CNc1cc(-c2ccccc2)ncn1,26.3%
23,Cc1n[nH]c2c1C(c1cnn(C)c1)SCC(=O)N2 (centres undefined),-2.37%
